# In the supplement of paper PMC7724964:
# T1: NR2C1 355-603 Hormone_recep (domain begin residue: 355, domain end residue: 603), P13056
# T1 chain: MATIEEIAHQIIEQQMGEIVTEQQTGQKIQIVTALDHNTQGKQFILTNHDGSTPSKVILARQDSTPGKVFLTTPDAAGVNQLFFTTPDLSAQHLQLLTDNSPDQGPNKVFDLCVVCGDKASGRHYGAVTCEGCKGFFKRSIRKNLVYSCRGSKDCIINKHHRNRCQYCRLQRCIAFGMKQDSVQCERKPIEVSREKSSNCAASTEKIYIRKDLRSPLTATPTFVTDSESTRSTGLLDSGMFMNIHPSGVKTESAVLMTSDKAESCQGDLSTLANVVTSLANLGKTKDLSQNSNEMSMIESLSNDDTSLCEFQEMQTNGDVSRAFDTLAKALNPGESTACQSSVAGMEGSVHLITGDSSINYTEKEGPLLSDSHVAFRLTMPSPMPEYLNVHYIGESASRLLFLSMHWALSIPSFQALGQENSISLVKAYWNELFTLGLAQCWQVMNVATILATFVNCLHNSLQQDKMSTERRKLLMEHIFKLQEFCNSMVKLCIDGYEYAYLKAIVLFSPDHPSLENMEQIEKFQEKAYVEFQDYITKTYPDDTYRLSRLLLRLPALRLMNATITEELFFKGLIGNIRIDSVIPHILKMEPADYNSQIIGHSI
# T2: MYL6 4-151 EF-hand_6 (domain begin residue: 4, domain end residue: 151), P60660
# T2 chain: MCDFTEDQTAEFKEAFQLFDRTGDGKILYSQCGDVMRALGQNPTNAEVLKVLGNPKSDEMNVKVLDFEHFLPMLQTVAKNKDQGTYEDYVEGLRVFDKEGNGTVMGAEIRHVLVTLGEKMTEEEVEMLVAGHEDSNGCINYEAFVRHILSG
# T3: NR1H3 204-447 Hormone_recep (domain begin residue: 204, domain end residue: 447), Q13133
# T3 chain: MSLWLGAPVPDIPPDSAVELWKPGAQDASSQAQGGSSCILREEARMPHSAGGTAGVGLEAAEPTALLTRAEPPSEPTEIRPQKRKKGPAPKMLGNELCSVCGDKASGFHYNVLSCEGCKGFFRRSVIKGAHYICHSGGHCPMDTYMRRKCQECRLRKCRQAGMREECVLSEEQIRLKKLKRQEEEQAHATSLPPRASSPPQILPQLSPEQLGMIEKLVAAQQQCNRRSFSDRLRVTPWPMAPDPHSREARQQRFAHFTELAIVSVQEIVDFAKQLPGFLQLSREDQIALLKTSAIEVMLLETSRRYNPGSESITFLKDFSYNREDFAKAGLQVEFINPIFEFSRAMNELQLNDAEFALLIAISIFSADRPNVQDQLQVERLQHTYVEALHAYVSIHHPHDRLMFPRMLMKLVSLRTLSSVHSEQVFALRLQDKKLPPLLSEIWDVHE
# T4: NFKBIA 70-282 EF-hand_6 (domain begin residue: 70, domain end residue: 282), P25963
# T4 chain: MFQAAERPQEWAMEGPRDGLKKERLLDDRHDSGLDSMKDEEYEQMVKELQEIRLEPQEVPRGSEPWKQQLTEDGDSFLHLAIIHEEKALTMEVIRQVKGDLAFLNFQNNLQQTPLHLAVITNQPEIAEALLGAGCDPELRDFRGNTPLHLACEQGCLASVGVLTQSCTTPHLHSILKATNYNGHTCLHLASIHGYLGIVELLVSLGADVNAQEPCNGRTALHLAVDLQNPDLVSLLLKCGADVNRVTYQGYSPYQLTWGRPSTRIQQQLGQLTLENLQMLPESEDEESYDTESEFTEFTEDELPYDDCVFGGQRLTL
# T5: NR4A2 327-598 Hormone_recep (domain begin residue: 327, domain end residue: 598), P43354
# T5 chain: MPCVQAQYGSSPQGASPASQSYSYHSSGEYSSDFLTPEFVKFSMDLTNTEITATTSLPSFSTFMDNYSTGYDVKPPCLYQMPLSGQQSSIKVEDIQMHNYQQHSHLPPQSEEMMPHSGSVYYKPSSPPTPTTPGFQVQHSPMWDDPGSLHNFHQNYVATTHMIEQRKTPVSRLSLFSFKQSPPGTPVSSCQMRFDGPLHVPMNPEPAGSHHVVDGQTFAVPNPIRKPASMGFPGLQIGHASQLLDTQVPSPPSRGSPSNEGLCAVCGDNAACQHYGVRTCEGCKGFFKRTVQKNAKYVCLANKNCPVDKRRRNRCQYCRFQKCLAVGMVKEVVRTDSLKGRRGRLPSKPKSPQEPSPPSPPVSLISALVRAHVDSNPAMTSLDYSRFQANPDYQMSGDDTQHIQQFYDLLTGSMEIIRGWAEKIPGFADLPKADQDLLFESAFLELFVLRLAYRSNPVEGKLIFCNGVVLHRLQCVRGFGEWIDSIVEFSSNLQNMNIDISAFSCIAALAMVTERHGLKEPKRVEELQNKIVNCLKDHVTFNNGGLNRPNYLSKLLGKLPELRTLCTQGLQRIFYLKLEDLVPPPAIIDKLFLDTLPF
# T6: NR1H4 256-474 Hormone_recep (domain begin residue: 256, domain end residue: 474), Q96RI1
# T6 chain: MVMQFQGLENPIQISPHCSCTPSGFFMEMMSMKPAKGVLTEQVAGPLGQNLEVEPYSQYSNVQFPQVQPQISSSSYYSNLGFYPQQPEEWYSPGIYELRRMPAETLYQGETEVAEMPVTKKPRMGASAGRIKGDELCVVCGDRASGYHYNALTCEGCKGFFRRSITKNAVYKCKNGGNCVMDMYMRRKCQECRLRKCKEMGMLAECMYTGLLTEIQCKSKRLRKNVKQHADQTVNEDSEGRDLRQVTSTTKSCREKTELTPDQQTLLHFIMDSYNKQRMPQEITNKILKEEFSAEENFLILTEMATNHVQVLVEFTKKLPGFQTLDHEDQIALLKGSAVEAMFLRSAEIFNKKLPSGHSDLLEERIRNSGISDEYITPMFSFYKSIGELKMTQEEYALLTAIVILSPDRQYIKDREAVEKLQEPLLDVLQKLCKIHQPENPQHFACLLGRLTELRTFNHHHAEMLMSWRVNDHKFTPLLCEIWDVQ
# T7: NR1D2 386-579 Hormone_recep (domain begin residue: 386, domain end residue: 579), Q14995
# T7 chain: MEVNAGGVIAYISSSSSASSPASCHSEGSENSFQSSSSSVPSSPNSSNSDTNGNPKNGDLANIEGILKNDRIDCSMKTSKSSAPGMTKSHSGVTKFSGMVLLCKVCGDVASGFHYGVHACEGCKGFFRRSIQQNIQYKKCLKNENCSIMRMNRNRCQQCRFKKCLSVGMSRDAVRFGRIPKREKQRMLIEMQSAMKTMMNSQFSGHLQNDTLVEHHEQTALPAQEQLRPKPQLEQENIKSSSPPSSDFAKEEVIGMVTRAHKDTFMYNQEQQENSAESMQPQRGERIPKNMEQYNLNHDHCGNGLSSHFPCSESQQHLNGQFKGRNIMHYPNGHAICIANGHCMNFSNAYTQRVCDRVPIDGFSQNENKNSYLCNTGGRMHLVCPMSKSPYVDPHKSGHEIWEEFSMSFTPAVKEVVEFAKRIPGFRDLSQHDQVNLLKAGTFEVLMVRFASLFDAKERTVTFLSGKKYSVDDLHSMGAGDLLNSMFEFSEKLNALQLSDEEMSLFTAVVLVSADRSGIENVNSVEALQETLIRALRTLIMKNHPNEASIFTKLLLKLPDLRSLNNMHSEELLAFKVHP
# T8: NR1H2 203-460 Hormone_recep (domain begin residue: 203, domain end residue: 460), P55055
# T8 chain: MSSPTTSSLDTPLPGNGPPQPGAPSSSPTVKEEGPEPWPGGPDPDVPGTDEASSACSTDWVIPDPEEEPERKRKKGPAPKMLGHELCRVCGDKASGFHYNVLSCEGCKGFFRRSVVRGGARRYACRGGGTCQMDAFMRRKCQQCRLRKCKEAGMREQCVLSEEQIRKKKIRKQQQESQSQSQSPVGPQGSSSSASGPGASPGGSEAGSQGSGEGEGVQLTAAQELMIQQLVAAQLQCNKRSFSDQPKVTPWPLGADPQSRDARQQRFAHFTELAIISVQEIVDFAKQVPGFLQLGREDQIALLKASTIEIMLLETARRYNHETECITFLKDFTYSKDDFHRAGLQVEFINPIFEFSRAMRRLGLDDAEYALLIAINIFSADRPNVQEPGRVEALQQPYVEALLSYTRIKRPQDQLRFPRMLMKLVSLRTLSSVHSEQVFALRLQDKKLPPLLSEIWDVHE
# Biological target: MSH6 89-203 PWWP (domain begin residue: 89, domain end residue: 203), P52701
# Experiment: phage ELISA signal ratio (GST-PRM binding over GST background); higher = stronger binding of peptide-phage to the PRM
# Summary of the method: (§1)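 Each value is the phage ELISA signal on the glutathione S-transferase (GST)-domain fusion divided by the signal on GST alone. Human peptide recognition domains were expressed in 96-well plates, fused to the C-terminus of GST, and selected against an M13 phage library carrying randomized, cysteine-free, glycine-flanked hexadecapeptides on the gene-8 major coat protein. After five selection rounds, approximately 48 individual clones from rounds 4 and 5 were tested by phage ELISA, and positive clones were sequenced.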
# Sequence of MSH6 89-203 PWWP (domain begin residue: 89, domain end residue: 203), P52701 (P52701 whole entry): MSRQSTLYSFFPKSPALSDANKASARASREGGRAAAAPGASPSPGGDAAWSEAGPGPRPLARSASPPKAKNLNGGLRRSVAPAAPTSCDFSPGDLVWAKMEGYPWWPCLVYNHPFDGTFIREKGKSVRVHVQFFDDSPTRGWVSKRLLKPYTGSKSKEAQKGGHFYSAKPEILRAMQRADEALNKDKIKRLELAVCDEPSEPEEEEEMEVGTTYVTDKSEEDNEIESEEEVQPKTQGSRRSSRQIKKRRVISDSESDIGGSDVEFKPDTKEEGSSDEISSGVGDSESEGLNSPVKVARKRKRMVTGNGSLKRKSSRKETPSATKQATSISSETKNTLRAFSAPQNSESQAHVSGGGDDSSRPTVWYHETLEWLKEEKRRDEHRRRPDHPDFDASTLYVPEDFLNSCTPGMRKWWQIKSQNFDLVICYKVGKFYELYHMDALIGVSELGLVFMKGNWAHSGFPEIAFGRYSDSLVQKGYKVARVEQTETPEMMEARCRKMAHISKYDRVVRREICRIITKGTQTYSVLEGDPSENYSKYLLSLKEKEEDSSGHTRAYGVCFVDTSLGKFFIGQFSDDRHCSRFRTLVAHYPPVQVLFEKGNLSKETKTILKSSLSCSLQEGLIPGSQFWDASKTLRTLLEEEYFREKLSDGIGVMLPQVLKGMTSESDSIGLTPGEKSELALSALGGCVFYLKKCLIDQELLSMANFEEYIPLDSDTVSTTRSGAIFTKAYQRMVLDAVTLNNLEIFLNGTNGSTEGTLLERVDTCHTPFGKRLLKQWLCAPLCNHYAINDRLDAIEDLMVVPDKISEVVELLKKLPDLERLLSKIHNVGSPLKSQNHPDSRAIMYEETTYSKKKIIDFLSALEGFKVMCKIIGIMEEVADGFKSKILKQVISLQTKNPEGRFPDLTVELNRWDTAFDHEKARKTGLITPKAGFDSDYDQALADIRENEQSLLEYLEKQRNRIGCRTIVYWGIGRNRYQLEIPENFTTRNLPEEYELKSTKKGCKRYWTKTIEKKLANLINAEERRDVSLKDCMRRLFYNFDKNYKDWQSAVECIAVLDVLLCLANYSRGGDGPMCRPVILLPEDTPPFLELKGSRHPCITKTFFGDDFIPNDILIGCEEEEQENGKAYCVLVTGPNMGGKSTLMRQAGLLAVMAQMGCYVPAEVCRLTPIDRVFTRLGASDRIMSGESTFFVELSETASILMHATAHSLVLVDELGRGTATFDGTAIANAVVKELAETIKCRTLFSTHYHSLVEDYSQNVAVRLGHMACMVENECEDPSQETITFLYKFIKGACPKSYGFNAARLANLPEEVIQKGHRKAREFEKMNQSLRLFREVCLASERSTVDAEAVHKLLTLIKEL
row,Binder,phage ELISA signal ratio
1,TSYDPWVMEGMTQVVA,6.43
2,DYMAIWDHIPLKDAGF,6.88

# Biological target: SETD1A 2-220 RRM_1 (domain begin residue: 2, domain end residue: 220), O15047
# Experiment: as above
# Summary of the method: as §1
# Sequence of SETD1A 2-220 RRM_1 (domain begin residue: 2, domain end residue: 220), O15047 (O15047 whole entry): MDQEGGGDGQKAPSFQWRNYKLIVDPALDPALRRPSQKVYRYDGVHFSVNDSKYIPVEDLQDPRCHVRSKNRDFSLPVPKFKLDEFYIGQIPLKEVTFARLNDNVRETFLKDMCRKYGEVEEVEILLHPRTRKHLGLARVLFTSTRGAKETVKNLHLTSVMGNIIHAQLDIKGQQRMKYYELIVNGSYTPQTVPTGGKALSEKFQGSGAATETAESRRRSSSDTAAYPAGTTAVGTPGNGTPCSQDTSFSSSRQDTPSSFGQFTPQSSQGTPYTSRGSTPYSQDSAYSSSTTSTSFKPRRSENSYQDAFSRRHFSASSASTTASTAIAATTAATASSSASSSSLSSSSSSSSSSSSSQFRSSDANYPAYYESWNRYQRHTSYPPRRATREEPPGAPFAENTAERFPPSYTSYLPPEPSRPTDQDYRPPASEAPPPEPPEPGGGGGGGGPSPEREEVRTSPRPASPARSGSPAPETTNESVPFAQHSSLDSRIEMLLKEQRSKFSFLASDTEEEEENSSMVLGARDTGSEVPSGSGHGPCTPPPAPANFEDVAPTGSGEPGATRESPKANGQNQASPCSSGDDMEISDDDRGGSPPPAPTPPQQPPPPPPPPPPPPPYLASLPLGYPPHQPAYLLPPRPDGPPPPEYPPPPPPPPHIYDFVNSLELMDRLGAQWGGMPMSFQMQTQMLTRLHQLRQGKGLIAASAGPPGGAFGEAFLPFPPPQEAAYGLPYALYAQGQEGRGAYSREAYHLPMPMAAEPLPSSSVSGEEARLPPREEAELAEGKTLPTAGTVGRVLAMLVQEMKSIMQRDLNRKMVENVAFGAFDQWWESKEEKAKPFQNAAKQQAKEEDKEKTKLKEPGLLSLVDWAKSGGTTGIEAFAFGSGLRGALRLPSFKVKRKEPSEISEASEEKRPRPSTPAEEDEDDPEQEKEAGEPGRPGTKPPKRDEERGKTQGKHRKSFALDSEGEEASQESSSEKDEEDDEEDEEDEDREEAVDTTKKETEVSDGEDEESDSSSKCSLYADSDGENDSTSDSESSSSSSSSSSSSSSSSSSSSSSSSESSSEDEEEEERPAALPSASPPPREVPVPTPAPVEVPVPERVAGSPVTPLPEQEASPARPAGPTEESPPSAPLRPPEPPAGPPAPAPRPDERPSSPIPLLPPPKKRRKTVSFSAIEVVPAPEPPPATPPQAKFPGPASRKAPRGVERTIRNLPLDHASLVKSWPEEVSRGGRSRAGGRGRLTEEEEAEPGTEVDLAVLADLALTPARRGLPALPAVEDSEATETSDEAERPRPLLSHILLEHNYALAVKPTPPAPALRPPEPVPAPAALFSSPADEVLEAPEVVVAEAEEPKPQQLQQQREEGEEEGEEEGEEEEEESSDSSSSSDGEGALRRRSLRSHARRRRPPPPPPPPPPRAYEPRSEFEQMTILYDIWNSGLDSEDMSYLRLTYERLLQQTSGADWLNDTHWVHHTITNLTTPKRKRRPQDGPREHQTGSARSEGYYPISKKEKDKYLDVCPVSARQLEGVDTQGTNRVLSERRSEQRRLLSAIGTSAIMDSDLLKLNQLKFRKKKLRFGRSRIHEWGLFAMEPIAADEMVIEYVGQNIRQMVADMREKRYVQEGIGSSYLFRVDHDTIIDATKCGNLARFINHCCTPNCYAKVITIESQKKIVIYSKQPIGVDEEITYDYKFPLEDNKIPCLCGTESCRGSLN
row,Binder,phage ELISA signal ratio
1,TSYDPWVMEGMTQVVA,7.68

# Biological target: T1, NR2C1 355-603 Hormone_recep (domain …
# Experiment: as above
# Summary of the method: as §1
row,Binder,phage ELISA signal ratio
1,AAPGSWDYSLLEFHYL,3.03
2,TELPPLPYAWQDYAHW,24.8
3,WGPFLSFQYAVDPTQE,19.1
4,MPDVPYQWVDLTEWFM,15
5,PYTGIWFGEYLHNFIP,9.25
6,NQWGPYWSFSFVPMDW,8.51

# Biological target: T2, MYL6 4-151 EF-hand_6 (domain begin …
# Experiment: as above
# Summary of the method: as §1
row,Binder,phage ELISA signal ratio
1,QWWVFHVGDQMYWAYV,3.08

# Biological target: T3, NR1H3 204-447 Hormone_recep (domain …
# Experiment: as above
# Summary of the method: as §1
row,Binder,phage ELISA signal ratio
1,EYYPEWDFLWRHMQEP,8.56
2,TQEMWDWVMMIEMTEF,14
3,DYPEVEWLTQQWDFWS,17

# Biological target: T4, NFKBIA 70-282 EF-hand_6 (domain begin …
# Experiment: as above
# Summary of the method: as §1
row,Binder,phage ELISA signal ratio
1,DQPPPSYSVLTPDVAL,13.8
2,WVDEWTDVVQPMYYYD,18.3
3,QPLPPPPPPSSIPAPA,5.2

# Biological target: T5, NR4A2 327-598 Hormone_recep (domain …
# Experiment: as above
# Summary of the method: as §1
row,Binder,phage ELISA signal ratio
1,AFKQLMFHVIGEEYSV,30.5
2,QTMQRQWLDILLSLEL,20.2
3,QWSVEPWWHEMVIQGI,24.1
4,SPFDFWPLQSWWFKTM,9.75
5,TMSLWPSSWDIITLNS,15

# Biological target: T6, NR1H4 256-474 Hormone_recep (domain …
# Experiment: as above
# Summary of the method: as §1
row,Binder,phage ELISA signal ratio
1,WQEWLDYTVESQYTLV,7.27
2,GDLEQHLMEWWTREVF,12.3

# Biological target: NR5A1 221-461 Hormone_recep (domain begin residue: 221, domain end residue: 461), Q13285
# Experiment: as above
# Summary of the method: as §1
# Sequence of NR5A1 221-461 Hormone_recep (domain begin residue: 221, domain end residue: 461), Q13285 (Q13285 whole entry): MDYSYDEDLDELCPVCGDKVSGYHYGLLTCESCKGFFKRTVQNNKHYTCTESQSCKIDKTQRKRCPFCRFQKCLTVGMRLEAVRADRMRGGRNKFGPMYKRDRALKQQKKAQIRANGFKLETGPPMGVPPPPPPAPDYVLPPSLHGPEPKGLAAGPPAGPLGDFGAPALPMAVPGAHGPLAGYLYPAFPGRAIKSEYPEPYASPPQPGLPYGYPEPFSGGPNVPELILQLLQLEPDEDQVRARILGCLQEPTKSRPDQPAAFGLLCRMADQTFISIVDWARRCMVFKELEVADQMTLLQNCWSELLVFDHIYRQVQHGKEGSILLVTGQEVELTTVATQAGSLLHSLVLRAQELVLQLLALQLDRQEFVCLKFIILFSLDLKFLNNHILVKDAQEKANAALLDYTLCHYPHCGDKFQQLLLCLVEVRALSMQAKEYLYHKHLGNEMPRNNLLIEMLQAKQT
row,Binder,phage ELISA signal ratio
1,PYHDSWFYWPGLTEGV,5.49

# Biological target: NR5A2 297-541 Hormone_recep (domain begin residue: 297, domain end residue: 541), O00482
# Experiment: as above
# Summary of the method: as §1
# Sequence of NR5A2 297-541 Hormone_recep (domain begin residue: 297, domain end residue: 541), O00482 (O00482 whole entry): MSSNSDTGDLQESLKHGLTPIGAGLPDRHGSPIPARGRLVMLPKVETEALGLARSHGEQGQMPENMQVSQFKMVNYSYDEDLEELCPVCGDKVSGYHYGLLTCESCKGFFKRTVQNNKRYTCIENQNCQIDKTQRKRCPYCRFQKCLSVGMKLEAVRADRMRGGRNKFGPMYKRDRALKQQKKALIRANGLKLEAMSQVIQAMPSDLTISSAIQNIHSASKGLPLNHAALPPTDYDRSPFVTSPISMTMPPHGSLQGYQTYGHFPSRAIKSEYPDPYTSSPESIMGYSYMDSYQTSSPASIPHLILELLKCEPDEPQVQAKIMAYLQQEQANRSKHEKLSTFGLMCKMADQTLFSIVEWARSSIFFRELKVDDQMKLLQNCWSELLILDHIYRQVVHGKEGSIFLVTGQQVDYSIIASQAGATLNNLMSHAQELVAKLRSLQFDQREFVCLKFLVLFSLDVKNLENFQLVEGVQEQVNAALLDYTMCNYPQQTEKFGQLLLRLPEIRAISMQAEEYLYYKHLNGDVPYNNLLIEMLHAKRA
row,Binder,phage ELISA signal ratio
1,QQAQPRWWSMVLQHEW,4.92
2,LTMAQQFPYLWSALSN,11.2

# Biological target: T7, NR1D2 386-579 Hormone_recep (domain …
# Experiment: as above
# Summary of the method: as §1
row,Binder,phage ELISA signal ratio
1,PHGITDVWAQWFVEML,5.27

# Biological target: T8, NR1H2 203-460 Hormone_recep (domain …
# Experiment: as above
# Summary of the method: as §1
row,Binder,phage ELISA signal ratio
1,ESLWIIPSNAYWEQVM,17.3
2,DHWWVWGWEAEEYIMP,13.9
